FBW7 act: activators of human E3 ligase FBW7; Q969H0; AlphaScreen FBW7–phospho-cyclin E peptide binding, activator screen; normalized activity (activation), % at 26.1 µM; 0.13% of 650,000 active; in the data active means normalized activity above about 1.9%;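 further: purified mutant Fbw7 with reduced substrate affinity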
TEAD-YAP block: TEAD-YAP interaction inhibition; HEK-TIYL cells, TEAD-Gal4/YAP UAS-luciferase luminescence; inhibition, % at 9.12 µM; 1.4% of 640,000 active; AID 1259422; in the data active means inhibition above about 32%;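 further: 0% = median of test compound wells and 100% = reference inhibitor wells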
MITF inh: inhibitors of human MITF; O75030; AlphaScreen MITF homodimerization, bead proximity signal; inhibition, % at 2.6 µM; 0.91% of 650,000 active; AID 1259374; in the data active means inhibition above about 50%;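 further: 0% = vehicle wells with protein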
GPR151 activ: activates the human receptor GPR151 | Q8TDV0 | PathHunter beta-arrestin GPR151 cells, luminescence | activation, % at 11.2 µM | 1% of 650,000 active | AID 1508602; in the data active means activation above about 4.9%;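 further: 0% = median of compound wells and 100% = cells with positive control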
Target sequence (Q8TDV0 whole entry, looked up): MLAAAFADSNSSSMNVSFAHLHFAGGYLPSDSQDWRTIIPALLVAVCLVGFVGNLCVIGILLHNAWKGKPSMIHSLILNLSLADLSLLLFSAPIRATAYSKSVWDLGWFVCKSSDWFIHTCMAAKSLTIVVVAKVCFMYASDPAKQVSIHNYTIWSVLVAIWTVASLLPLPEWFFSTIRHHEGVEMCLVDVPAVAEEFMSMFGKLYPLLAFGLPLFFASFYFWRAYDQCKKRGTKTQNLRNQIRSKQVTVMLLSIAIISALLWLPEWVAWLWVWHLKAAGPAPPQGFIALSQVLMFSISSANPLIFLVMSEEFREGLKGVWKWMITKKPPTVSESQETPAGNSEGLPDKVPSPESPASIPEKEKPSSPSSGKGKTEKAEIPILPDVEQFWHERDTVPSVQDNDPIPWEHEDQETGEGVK
* marks the source's active call; other numbers are inactive results. This is a sample that favours compounds with a hit; in the whole collection about 3.4% have one here.

SMILES	FBW7 act	TEAD-YAP block	MITF inh	GPR151 activ
COc1ccc(S(=O)(=O)Oc2ccccc2NC(C)=O)c2ccccc12	0	55*	2	0
CCOC(=O)C1=C(CN2CCCc3ccccc32)NC(=O)NC1c1ccc(C)cc1 (stereo not drawn)	0	61*	-3	1
CC(=O)Nc1nnc(Cn2c(-c3nonc3NC(C)=O)nc3ccccc32)s1	0	15	-1	0
COc1ccccc1C1C(C#N)=C(N)Oc2c1sc1ccccc21 (stereo not drawn)	0	33*	-10	0
COc1cc(Nc2nc(NCc3nc4ccccc4[nH]3)c3ncn(-c4ccccc4)c3n2)cc(OC)c1OC	0	62*	1	0
COc1cc(NC(=O)c2ccc(-c3ccc(N4CCN(C)CC4)cc3)s2)cc(OC)c1OC	0	62*	10	0
O=C(NCCc1ccccc1)c1ccc(Br)cc1	0	14	-23	-3
CCOc1ccc(NC(=O)C2=C(C)NC(=O)NC2c2ccccc2Cl)cc1 (stereo not drawn)	0	33*	-13	1
Cn1c(=O)c2c(ncn2Cc2cccc(I)c2)n(C)c1=O	0	39*	-8	0
COc1ccc(-c2cncc3ccc(C(=O)N[C@@H](C)c4ccccc4)nc23)cc1	0	50*	-13	-1
CC(C)(C)OC(=O)N1CCc2c(cnn2-c2cccc(C(=O)Nc3ccc(N4CCOCC4)cc3)c2)C1	4.1*	1	12	-1
CC1CCN(c2cc(NCCO)c3c4c(onc24)-c2ccccc2C3=O)CC1	0	5	38	-1
CCc1ccc(N2C(=O)C(Cl)=C(Nc3cccc(OC)c3)C2=O)cc1	0	54*	13	1
CC(=O)Oc1ccc(/C=C2\N=C(c3cccc(Br)c3)OC2=O)cc1	0	3	0	-3
Cc1cccc(NC(=S)Nc2cccc(S(=O)(=O)N(C)C)c2)c1	0	-1	-4	1
CC(=O)C1=NN(c2ccc(Cl)cc2)C(c2ccc3c(c2)OCO3)N1C(C)(C)C (stereo not drawn)	2.0*	2	28	0
CO/N=C(\CSc1ccccc1OC)c1sc2ncnn2c1C	0	-15	-5	3
Cc1ccc(S(=O)(=O)N2CC=C(C(=O)NC3CCC(C)CC3)CC2)cc1 (stereo not drawn)	1	-3	15	0
COCCNCCCCOc1c(C)cccc1C(C)(C)C	0	-6	26	0
CC1=CC(=C2C(=O)NC(=S)NC2=O)C=C(C(F)(F)F)N1CCN(C)C	0	5	4	0
Cc1ccnc(NC(=O)C(C)N2Cc3ccccc3C2=O)c1 (stereo not drawn)	0	89*	-2	2
CCCN(CCC)Cc1c(C(=O)N/N=C/c2ccc(O)cc2O)nnn1-c1nonc1N	0	71*	36	0
CCCOc1ccc(C2=[N+]([O-])C3(CCCCC3=O)N(O)C2(C)C)cc1 (stereo not drawn)	0	55*	-2	1
CCOC(=O)c1ccc(NC(=O)C(Cc2ccccc2)NC(=O)c2ccccc2)cc1 (stereo not drawn)	0	-2	-13	0
COC(=O)c1ccc(/C=c2/sc3nc4c(C)cc(C)cc4n3c2=O)cc1	0	-2	12	0
SMILES	FBW7 act	TEAD-YAP block	MITF inh	GPR151 activ
COc1ccc(OCC(O)Cn2c(NCc3ccco3)nc3c2c(=O)n(C)c(=O)n3C)cc1 (stereo not drawn)	0	16	-1	1
CC(C)(C)c1cc(Cl)ccc1OCCCCNCCN	0	-4	-5	0
Cc1ccc(OCC(=O)Nc2cccc(NC(=O)c3cccs3)c2)cc1	0	-14	-2	0
CCOc1ccc2nc(SCCC(=O)Nc3ccccc3)sc2c1	0	36*	-4	1
Cc1ccc(O)c(/C=N/NC(=O)c2ccccn2)c1	-1	-13	57*	-4
Nc1nonc1-n1nnc(C(=O)O)c1CSc1nc2ccccc2[nH]1	0	-10	-4	0
O=C(COc1ccc(Br)cc1)Nc1ccccn1	0	62*	-7	0
O=C1CCCC(O)=C1N=Nc1ccc(C(=O)O)cc1	0	-7	66*	-2
Cc1cc(Nc2cc3ccccc3cc2O)n2ncnc2n1	0	65*	-3	-1
CN1c2ccccc2Oc2nnc(N3CCN(C(c4ccccc4)c4ccccc4)CC3)cc21	0	-11	-9	-1
O=C(NCCN1CCOCC1)c1ccnc(N2CCN(Cc3ccc4c(c3)OCO4)CC2)c1	0	6	-6	1
CCOC(=O)c1ccc2c(c1)sc1nc(-c3ccccc3)cn12	0	54*	4	-6
CSc1nnc(NC(=O)c2ccccc2Cl)s1	0	39*	22	-11
CCC(Sc1ccc2nnc(-c3ccccn3)n2n1)C(=O)OC (stereo not drawn)	7.2*	-14	15	2
COc1cccc(C(=O)Nc2ccc(-c3ccccc3)cc2)c1	0	-16	-2	-2

Source: PubChem BioAssay (The Scripps Research Institute Molecular Screening Center)
